Test results from the supplement of paper PMC9262897, “Low-cost anti-mycobacterial drug discovery using engineered E. coli” (Nature Communications, 2022).
Counter-ions that a name gives are not always drawn. ± gives the standard deviation of the averaged measurements.

Legend:
Test in all cases: growth (OD600 after 10 h); higher = more growth (less inhibition)
[1] = system: E. coli TESEC Alr+ wild-type control; details: compound 0.1 mM; raw OD600 reference: median of DMSO wells 0.241, cell-free background 0.041
Method: (§1)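 TESEC Mtb Alr E. coli, or the Alr+ wild-type control, in 384-well plates with Prestwick library compounds at 0.1 mM and 1% DMSO, across arabinose induction levels of 1E3 to 1E7 nM. Growth is read as OD600 after 10 h at 37 °C in triplicate biological replicates.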

E. coli TESEC Mtb Alr [2] = details: compound 0.1 mM
Method: as §1

E. coli TESEC Mtb Asd = details: compound 0.1 mM
Method: (§2)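 TESEC E. coli strains in which the native enzyme is deleted and replaced by arabinose-inducible Mtb Asd, DapB, CysH or TrpD, each grown in its selective medium. Strains were screened against the Prestwick library at 0.1 mM and 1% DMSO in 384-well format at low and high arabinose induction. Growth is read as OD600 after 10 h in triplicate.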

E. coli TESEC Mtb DapB = details: compound 0.1 mM
Method: as §2

[3] = system: E. coli TESEC Alr+ wild-type control; details: compound 0.1 mM; raw OD600 reference: median of DMSO wells 0.49, cell-free background 0.052
Method: (§3)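 TESEC Mtb Alr E. coli (ΔaraC ΔtolC ΔentC Δalr ΔdadX, arabinose-inducible Mtb Alr) or the Alr+ wild-type control strain, grown in defined M9-fructose medium without D-alanine in 96-well plates with Prestwick library compounds at 0.1 mM and 1% DMSO. Low Alr induction is 0.1 µM arabinose and high induction is 10 mM arabinose.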

E. coli TESEC Mtb Alr [4] = details: compound 0.1 mM; remark: listed apart in the source
Method: as §3

[5] = arabinose 1000 nM, raw OD600 reference: median of DMSO wells 0.294, cell-free background 0.041
[6] = arabinose 10000 nM, raw OD600 reference: median of DMSO wells 0.264, cell-free background 0.041
[7] = arabinose 100000 nM, raw OD600 reference: median of DMSO wells 0.201, cell-free background 0.041
[8] = arabinose 1000000 nM, raw OD600 reference: median of DMSO wells 0.193, cell-free background 0.041
[9] = arabinose 10000000 nM, raw OD600 reference: median of DMSO wells 0.146, cell-free background 0.041
[10] = arabinose induction (level): High, raw OD600 reference: median of DMSO wells 0.331, cell-free background 0.041
[11] = arabinose induction (level): Low, raw OD600 reference: median of DMSO wells 0.417, cell-free background 0.041
[12] = arabinose induction (level): High, raw OD600 reference: median of DMSO wells […], cell-free background 0.041
[13] = arabinose induction (level): Low, raw OD600 reference: median of DMSO wells 0.227, cell-free background 0.041
[14] = arabinose 100 nM, raw OD600 reference: median of DMSO wells 0.413, cell-free background 0.052
[15] = arabinose 10000000 nM, raw OD600 reference: median of DMSO wells […], cell-free background 0.052

| Structure (SMILES) | growth [1] | growth (E. coli TESEC Mtb Alr [2]; [5]) | growth (E. coli TESEC Mtb Alr [2]; [6]) | growth (E. coli TESEC Mtb Alr [2]; [7]) | growth (E. coli TESEC Mtb Alr [2]; [8]) | growth (E. coli TESEC Mtb Alr [2]; [9]) | growth (E. coli TESEC Mtb Asd; [10]) | growth (E. coli TESEC Mtb Asd; [11]) | growth (E. coli TESEC Mtb DapB; [12]) | growth (E. coli TESEC Mtb DapB; [13]) | growth [3] | growth (E. coli TESEC Mtb Alr [4]; [14]) | growth (E. coli TESEC Mtb Alr [4]; [15]) |
| --- | --- | --- | --- | --- | --- | --- | --- | --- | --- | --- | --- | --- | --- |
| COc1ccc2cc(CCC(C)=O)ccc2c1 [Nabumetone] | 0.168 ± 0.0082 | 0.208 ± 0.028 | 0.2236 ± 0.0013 | 0.152 ± 0.012 | 0.109 ± 0.0058 | 0.14 ± 0.0083 | 0.304 ± 0.073 | 0.247 ± 0.04 | 0.175 ± 0.0022 | 0.187 ± 0.0098 | 0.485 ± 0.0083 | 0.399 ± 0.01 | 0.297 ± 0.017 |
| CNC(C)CCC=C(C)C (stereo not given) [Isometheptene mucate] | 0.259 ± 0.012 | 0.314 ± 0.0099 | 0.266 ± 0.011 | 0.21 ± 0.025 | 0.177 ± 0.0051 | 0.1478 ± 0.0012 | 0.228 ± 0.035 | 0.397 ± 0.096 | 0.22 ± 0.0027 | 0.246 ± 0.018 | 0.51 ± 0.055 | 0.405 ± 0.017 | 0.314 ± 0.02 |
| CCc1nc(N)nc(N)c1-c1ccc(Cl)cc1 [Pyrimethamine] | 0.1323 ± 0.0013 | 0.123 ± 0.0079 | 0.0978 ± 0.0026 | 0.123 ± 0.0035 | 0.0795 ± 0.0019 | 0.139 ± 0.002 | 0.17 ± 0.024 | 0.179 ± 0.015 | 0.173 ± 0.016 | 0.191 ± 0.044 | 0.5321 ± 0.0036 | 0.401 ± 0.026 | 0.261 ± 0.018 |
| O=C1CC[C@@H](C(=O)N2CSC[C@H]2C(=O)O)N1 [Pidotimod] | 0.231 ± 0.0032 | 0.29 ± 0.003 | 0.261 ± 0.005 | 0.184 ± 0.032 | 0.217 ± 0.033 | 0.135 ± 0.0014 | 0.271 ± 0.059 | 0.415 ± 0.024 | 0.191 ± 0.013 | 0.235 ± 0.037 | 0.536 ± 0.1 | 0.42 ± 0.011 | 0.335 ± 0.0057 |
| CC1(C)S[C@@H]2[C@H](NC(=O)Cc3ccccc3)C(=O)N2[C@H]1C(=O)O [Benzylpenicillin sodium] | 0.237 ± 0.005 | 0.2824 ± 0.00081 | 0.282 ± 0.0074 | 0.172 ± 0.011 | 0.227 ± 0.017 | 0.132 ± 0.0078 | 0.331 ± 0.1 | 0.385 ± 0.06 | 0.204 ± 0.013 | 0.229 ± 0.017 | 0.533 ± 0.11 | 0.434 ± 0.0042 | 0.363 ± 0.0066 |
| CC(=O)OCC(=O)[C@@]1(O)CC[C@H]2[C@@H]3CCC4=CC(=O)C=C[C@]4(C)[C@@]3(F)[C@@H](O)C[C@@]21C [Isoflupredone acetate] | 0.206 ± 0.028 | 0.266 ± 0.019 | 0.22 ± 0.0097 | 0.213 ± 0.015 | 0.128 ± 0.0061 | 0.13 ± 0.0065 | 0.348 ± 0.046 | 0.413 ± 0.056 | 0.21 ± 0.01 | 0.253 ± 0.038 | 0.422 ± 0.029 | 0.389 ± 0.0064 | 0.286 ± 0.01 |
| Cc1onc(-c2c(Cl)cccc2Cl)c1C(=O)N[C@@H]1C(=O)N2[C@@H]1SC(C)(C)[C@@H]2C(=O)O [Dicloxacillin sodium salt hydrate] | 0.222 ± 0.0048 | 0.226 ± 0.11 | 0.261 ± 0.0043 | 0.196 ± 0.02 | 0.185 ± 0.007 | 0.149 ± 0.0044 | 0.251 ± 0.056 | 0.311 ± 0.09 | 0.188 ± 0.028 | 0.226 ± 0.018 | 0.516 ± 0.11 | 0.403 ± 0.0099 | 0.351 ± 0.017 |
| CC1CNc2c(cccc2S(=O)(=O)N[C@@H](CCCNC(=N)N)C(=O)N2CC[C@@H](C)C[C@@H]2C(=O)O)C1 (stereo not given in full) [Argatroban] | 0.211 ± 0.0062 | 0.288 ± 0.0078 | 0.257 ± 0.0085 | 0.222 ± 0.014 | 0.182 ± 0.012 | 0.144 ± 0.0053 | 0.348 ± 0.096 | 0.395 ± 0.048 | 0.181 ± 0.0099 | 0.197 ± 0.016 | 0.429 ± 0.019 | 0.404 ± 0.011 | 0.369 ± 0.016 |
| CC[C@H](C)[C@H](N)C1=N[C@H](C(=O)N[C@@H](CC(C)C)C(=O)N[C@H](CCC(=O)O)C(=O)N[C@H](C(=O)N[C@H]2CCCCNC(=O)[C@H](CC(N)=O)NC(=O)[C@@H](CC(=O)O)NC(=O)[C@H](Cc3cnc[nH]3)NC(=O)[C@@H](Cc3ccccc3)NC(=O)[C@H]([C@@H](C)CC)NC(=O)[C@@H](CCCN)NC2=O)[C@@H](C)CC)CS1 [Bacitracin] | 0.306 ± 0.0084 | 0.324 ± 0.0095 | 0.252 ± 0.0038 | 0.387 ± 0.0099 | 0.176 ± 0.0086 | 0.214 ± 0.013 | 0.298 ± 0.05 | 0.269 ± 0.054 | 0.266 ± 0.033 | 0.243 ± 0.028 | 0.49 ± 0.073 | 0.421 ± 0.015 | 0.348 ± 0.028 |
| c1ccc(-c2ccc(C(c3ccccc3)n3ccnc3)cc2)cc1 (stereo not given) [Bifonazole] | 0.048 ± 0.0064 | 0.0456 ± 0.0051 | 0.0548 ± 0.0019 | 0.0516 ± 0.0035 | 0.0499 ± 0.0019 | 0.0504 ± 0.0085 | 0.048 ± 0.00098 | 0.0481 ± 0.0011 | 0.0611 ± 0.0018 | 0.0597 ± 0.0022 | 0.0548 ± 0.0039 | 0.0739 ± 0.015 | 0.0689 ± 0.0074 |
| Nc1nc(Cl)nc2c1ncn2[C@H]1C[C@H](O)[C@@H](CO)O1 [Cladribine] | 0.263 ± 0.14 | 0.165 ± 0.0084 | 0.0701 ± 0.0033 | 0.118 ± 0.018 | 0.0623 ± 0.0011 | 0.07457 ± 0.00035 | 0.409 ± 0.08 | 0.217 ± 0.015 | 0.244 ± 0.046 | 0.209 ± 0.018 | 0.577 ± 0.12 | 0.42 ± 0.0056 | 0.219 ± 0.031 |
| O=C(NCCNCC(O)COc1ccc(O)cc1)N1CCOCC1 (stereo not given) [Xamoterol hemifumarate] | 0.241 ± 0.013 | 0.303 ± 0.014 | 0.272 ± 0.0074 | 0.195 ± 0.022 | 0.19 ± 0.0053 | 0.138 ± 0.0031 | 0.447 ± 0.069 | 0.463 ± 0.043 | 0.21 ± 0.0088 | 0.232 ± 0.024 | 0.631 ± 0.0095 | 0.405 ± 0.016 | 0.326 ± 0.0053 |
| NCCCC[C@H](N[C@@H](CCc1ccccc1)C(=O)O)C(=O)N1CCC[C@H]1C(=O)O [Lisinopril] | 0.257 ± 0.0039 | 0.304 ± 0.0053 | 0.251 ± 0.0067 | 0.213 ± 0.0063 | 0.177 ± 0.0033 | 0.159 ± 0.0064 | 0.35 ± 0.051 | 0.4 ± 0.031 | 0.212 ± 0.0046 | 0.316 ± 0.057 | 0.49 ± 0.035 | 0.41 ± 0.015 | 0.343 ± 0.0091 |
| NCCCCCC(=O)O [Aminocaproic acid] | 0.249 ± 0.0031 | 0.314 ± 0.019 | 0.257 ± 0.016 | 0.1768 ± 0.00047 | 0.172 ± 0.0099 | 0.161 ± 0.0086 | 0.47 ± 0.023 | 0.438 ± 0.028 | 0.206 ± 0.02 | 0.28 ± 0.025 | 0.463 ± 0.025 | 0.407 ± 0.017 | 0.354 ± 0.025 |
| CC[C@@H](CO)NCCN[C@@H](CC)CO [Ethambutol dihydrochloride] | 0.25 ± 0.0032 | 0.291 ± 0.023 | 0.255 ± 0.0099 | 0.216 ± 0.021 | 0.18 ± 0.0035 | 0.147 ± 0.0024 | 0.353 ± 0.067 | 0.39 ± 0.091 | 0.19 ± 0.0055 | 0.2 ± 0.022 | 0.476 ± 0.06 | 0.411 ± 0.0072 | 0.366 ± 0.015 |
